Experimental data from PubChem BioAssay AID1044 (The Scripps Research Institute Molecular Screening Center, 2008).
The campaign covered roughly 16,000 compounds. About 240 (1.5%) were called active. No stated cut-off is given here; in the data, active means activation above about 80%; inactive means the rest. For the sample, actives were picked, then their nearest neighbours and some compounds at random.

biological target: Sphingosine 1-phosphate receptor 1 (Homo sapiens) (UniProt P21453); assay: activates the human S1P1 receptor (AID 1044); conditions: S1P1 agonist cell-based reporter assay; at 4.5 µM; active compounds read high
Sequence (P21453 whole entry, looked up): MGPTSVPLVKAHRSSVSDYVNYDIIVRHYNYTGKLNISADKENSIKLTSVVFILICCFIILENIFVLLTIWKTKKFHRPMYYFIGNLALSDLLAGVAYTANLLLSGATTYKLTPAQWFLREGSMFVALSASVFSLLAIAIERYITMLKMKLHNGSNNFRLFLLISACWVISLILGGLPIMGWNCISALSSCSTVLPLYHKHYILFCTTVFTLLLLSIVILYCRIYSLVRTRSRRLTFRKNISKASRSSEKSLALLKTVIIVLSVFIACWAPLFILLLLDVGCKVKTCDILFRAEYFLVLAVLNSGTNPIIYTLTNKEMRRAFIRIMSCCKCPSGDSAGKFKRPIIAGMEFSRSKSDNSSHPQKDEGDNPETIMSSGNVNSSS

activation, active:
CCOC(=O)c1sc(SC)c(-c2ccccc2)c1N 103%
COc1cccc(NC(=S)NNC(=S)NC2CC3CCC2C3)c1 (configuration not stated) 97.7%
CC(=O)Nc1ccc(S(=O)(=O)NNc2c(Cl)cncc2Cl)cc1Cl 80.4%
Clc1ccc(CO/N=C/c2nc3ccccc3s2)cc1 87%

activation, inactive:
N/C(=N\OS(=O)(=O)c1ccc(C(F)(F)F)cc1)C1CSCCS1 (configuration not stated) 6.24%
Cc1onc(-c2ccccc2)c1C(=O)Sc1ccc(C(F)(F)F)cn1 -5.64%
Clc1ccc(-c2csc(N/N=C\c3ccn[nH]3)n2)cc1 8.84%
CC(C)(C)C(=O)Nc1c(Br)c(C2CC2)nn1-c1ccccc1 4.11%
N#CCCSc1sc(=S)sc1SCCC#N 2.11%
S=C(SCc1ncon1)N1CCSCC1 -1.22%
Cn1nc(C(C)(C)C)c(NC(=O)c2sccc2Cl)c1C(C)(C)C -7.37%
CCOC(=O)c1c(NC(=S)Nc2ccccc2)sc2c1CCN(C)C2 -17.2%
COC(=O)C(C#N)c1ccc(C(F)(F)F)cc1[N+](=O)[O-] (configuration not stated) 14.5%
CCCCCCNC(=O)NCCCCCC -9.06%
CCCS(=O)(=O)c1csc(C(=O)OC)c1N/N=C/c1cccs1 -27.2%
S=C(Nc1cccnc1)N1CCCN(Cc2ccc(Cl)cc2Cl)CC1 14.2%
O=C(O)CC(CC(=O)O)c1ccc(C(F)(F)F)cc1 0.91%
Cc1cc2nc(C)c(C)nc2cc1C -24.7%
Cc1nc(-c2ccc(NC(=O)COCC(=O)O)cc2)cs1 -4.96%
COc1ccc2c(c1)CCCC2=Nc1ccccc1C(F)(F)F 76.9%
CN(C)/C=N/NC(=O)c1nc(-c2cccc(-n3cccc3)c2)no1 -6.62%
Cc1nc(C)c(-c2ccnc(-c3ccc(Cl)cc3)n2)s1 -14.5%
COC(=O)C1=C(NNc2ccccc2)CSC1 6.31%
CC1(C)CC(=O)C(N=Nc2c(F)cccc2F)=C(O)C1 7.55%
N#Cc1ccc(N2CCSCC2)cc1[N+](=O)[O-] -27.1%
NNC(=O)CSc1nnc(-c2ccccc2)n1-c1ccccc1 2.03%
Cc1onc(-c2ccccc2)c1CNS(=O)(=O)c1ccc2c(c1)OCCN2C -10.4%
CCOC(=O)c1sc(SCCS(=O)(=O)c2ccc(Cl)cc2)c(C#N)c1-c1ccccc1 -6.04%
Cc1cc(C(F)(F)F)nc2c(-c3noc(-c4ccccc4)n3)cnn12 23.9%
Cc1ccc(NC(=O)c2ccccc2NC(=O)c2ccccc2)cc1 -30.9%
CCOC(=O)C/C(N)=C(\C#N)C(=O)OCC -0.14%
OC(CNCCNc1nccc(C(F)(F)F)n1)COc1ccc(Cl)c(Cl)c1 (configuration not stated) 15.7%
O=C(O)CSC(SCC(=O)O)c1ccc2c(c1)OCO2 -4.07%
COc1cccc(NC(=S)N(CCC#N)C2CCCCC2)c1 -17.6%
O=C(c1ccc(F)cc1)C1CCN(Cc2cn[nH]c2-c2ccccc2)CC1 -8.25%
S=C(NNC(=S)NC1CC2C=CC1C2)NC1CC2C=CC1C2 (configuration not stated) -6.61%
Cc1cc(CNCC(O)C(F)(F)F)no1 (configuration not stated) -6.99%
O=C(c1cnn(-c2ccc(Cl)cc2)n1)c1cccs1 3.48%
O=[N+]([O-])c1cc(C(F)(F)F)ccc1OCCO 8.3%
COc1ccc(CCNCC(O)Cn2ccc3ccccc32)cc1OC (configuration not stated) 5.51%
CCOC(=O)NC(=O)/C(=C/NC(C)C)C(=O)OCC 22.7%
O=C1COCC(=O)N1c1ccc2c(c1)OCO2 -5.13%
CCOC(=O)c1c(C)csc1NC(=O)CC(=O)C(F)(F)F 12.6%
O=C(NC1Cc2ccccc2C1)c1nnc(-c2ccccc2)o1 62.1%
COc1ccc(/C=C(\NC(=O)c2ccccc2)C(=O)N/N=C/c2ccc3c(c2)OCO3)cc1 7.34%
O=C(CSc1ccc(Cl)cc1)NCCSCc1ccco1 3.06%
O=S(=O)(O)c1ncccn1 3.74%
CC1=C(C(=O)O)N2C(=O)[C@H](NC(=O)[C@@H](N)c3ccccc3)C2SC1 (some centres not stated) 8.53%
CC(C)N(C(=O)c1ccc(-c2ccccc2F)cc1)C(C)C 5.33%
O=[N+]([O-])c1ccc(-c2ccc(I)cc2)cc1 1.05%
Cc1nc(C(F)(F)F)ccc1C(=O)NCCNc1ncccc1C(F)(F)F 3.52%
Cn1nc(-c2ccccc2)cc1N -14.4%
O=C(O)c1ccccc1Nc1ccccc1F 2.49%
CN(C)/C=C/C(=O)c1cc(C(C)(C)C)cc(C(C)(C)C)c1O 19.8%
O=C(O)c1nccnc1C(=O)O -16.2%
COC(=O)c1ccsc1NC(C)=O -7.53%
Cc1ccc([N+](=O)[O-])c(C(=O)NCC(=O)O)c1 -20%
CC1(NC(=O)OCc2ccccc2)CC1NC(=O)OCc1ccccc1 (configuration not stated) 11.9%
CCCc1c(C(=O)O)cnn1-c1ccc(Cl)cc1 -21.8%
CC(=O)c1cc([N+](=O)[O-])c(NC2CCCCC2)s1 -14.1%
CC(C)S(=O)(=O)/C(C#N)=C/c1ccccc1OC(F)(F)F -23.8%
NC(CC(=O)O)c1ccccc1 (configuration not stated) 6.64%
COc1ccc(-c2ccc(/C=N/NC(=O)CCc3ccc(O)cc3)s2)cc1 76.7%
CCOC(=O)c1c(NC(=S)NC)sc2c1CCCC2 -16.5%
O=C(Nc1ccccc1C(=O)NCc1c(F)cccc1Cl)c1ccccc1Cl 15.3%
COc1cc(-c2n[nH]c(=S)n2Cc2ccccc2)cc(OC)c1OC -18.1%
COc1ccc(NC(NC(=O)c2ccc(OC)cc2)(C(F)(F)F)C(F)(F)F)cc1 4.17%
COC(=O)c1sccc1Oc1ccc(Cl)cc1[N+](=O)[O-] 13.2%
CCOC(=O)c1sc2ccccc2c1N -24.7%
C/C(=N\NC(=S)Nc1cccc(F)c1)c1ccco1 -19.7%
Cn1ncc(Br)c1NC(=O)C(C)(C)C 1.4%
CO/N=C1\C(=O)N(C)c2ccccc21 -2.23%
CN1CCN(c2ccc(NC(=O)c3ccccc3)cc2)CC1 15.7%
CCc1cccc(C)c1N(C(C)=O)C1=NCCC(=O)S1 -5.03%
CCOC(=O)c1c(N/N=C\c2ccccc2O)n[nH]c1C -16.7%
Cc1cc(C)n(/N=c2\sc(-c3ccccc3)cn2C2CC3C=CC2C3)c(=O)c1C#N (configuration not stated) -8.12%
O=S(=O)(c1ccccc1)c1cc(C(F)(F)F)cc(C(F)(F)F)c1 1.62%
